From PubChem BioAssay (NCI)
About 83,000 compounds went through this panel and 20% of them were active in at least one assay; those are over-represented in the sample as a whole.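 96-well plates, one dose, 48 hours. Percent growth reported; active if below 10.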 A number with no mark means an inactive call. The source made the active and inactive calls.

Tests used:
Test in all cases: NCI-60 one-dose screen, 48 h (100 = growth as untreated, 0 = no growth, -100 = all killed)
Settings in all cases: 10 µM unless noted
T-47D breast = system: T-47D breast
BT-549 breast = system: BT-549 breast
MDA-MB-435 melanoma = system: MDA-MB-435 melanoma
SW-620 colon = system: SW-620 colon
MCF7 breast = system: MCF7 breast
HCT-116 colon = system: HCT-116 colon
HCC-2998 colon = system: HCC-2998 colon
KM12 colon = system: KM12 colon

SMILES | growth (T-47D breast) | growth (BT-549 breast) | growth (MDA-MB-435 melanoma) | growth (SW-620 colon) | growth (MCF7 breast) | growth (HCT-116 colon) | growth (HCC-2998 colon) | growth (KM12 colon)
C=C(C)[C@@H]1CC[C@]2(C(=O)NCCNCCNCCN)CC[C@]3(C)[C@H](CC[C@@H]4[C@@]5(C)CCC(=O)C(C)(C)[C@@H]5CC[C@]43C)[C@@H]12 | -4.36% [100 µM] (active) | 58.3% [100 µM] | -49.9% [100 µM] (active) | -76.7% [100 µM] (active) | -58% [100 µM] (active) | -80.7% [100 µM] (active) | -90% [100 µM] (active) | -81.9% [100 µM] (active)
O=S(=O)(NCc1ccccc1)c1ncnc2nc[nH]c12 | 107% | 93.7% | 110% | 103% | 98.1% | 108% | 101% | 101%
COc1cc2c(cc1OCCCN1CCN(CCCOc3cc4c(cc3OC)C(=O)N3C[C@H](F)C[C@H]3C=N4)CC1)N=C[C@@H]1C[C@@H](F)CN1C2=O | 13.4% | -68.5% (active) | -24.9% (active) | -19.1% (active) | 6.75% (active) | 8.44% (active) | -13.1% (active) | -20% (active)
Fc1ccc(NC(=S)c2ccccc2)cc1 | 96.4% | 90.3% | 98% | 102% | 93.9% | 103% | 116% | 100%
CCN1CCN(CC(=O)Nc2nc3ccc(NCc4ccc(Cl)cc4)cc3s2)CC1 | 50.6% | 76.4% | -10.6% (active) | 22% | 33.6% | 12.6% | 82.1% | 59.9%
